What all share (assay): PBM binding z-score (relative to random genomic background probes); higher = stronger binding; sequences stand for … in GC…GCGATTGACAGCGTAGAATGAAGG
Test [1] deals with FXR:RXRa (NR concentration 270 nM, RXRa partner concentration 90 nM). Put shortly:
(§1)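 Probes were double-stranded and carried 34-nt variable regions with direct-repeat seeds, single-nucleotide variants, half-site ablations and random human genomic background sequences, printed on custom Agilent 4×180K protein-binding microarrays. Arrays were incubated 1 h with ligand-free nuclear receptor dimers in PBS pH 7.4, 2% milk, 0.02% Triton X-100, 1 mM DTT, 0.2 mg/mL BSA and 0.4 mg/ml salmon testes DNA. Antibodies against each partner (one per run) detected binding, and scanned fluorescence was regression-normalized. Binding z-scores use the random background probes as reference.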

Test [2] concerns LXRa:RXRa (NR concentration 270 nM, RXRa partner concentration 90 nM). Put shortly:
as §1

Test [3] concerns LXRa homodimer (NR concentration 270 nM). The gist of the method:
as §1

For test [4], the system named is LXRb:RXRa (NR concentration 270 nM, RXRa partner concentration 90 nM). The gist of the method: as §1
In test [5] the test system is LXRb homodimer (NR concentration 270 nM). The gist of the method: as §1
In test [6] the test system is PPARa:RXRa (NR concentration 270 nM, RXRa partner concentration 90 nM). Put shortly: as §1
Test [7] deals with PPARg:RXRa (NR concentration 180 nM, RXRa partner concentration 90 nM). The gist of the method: as §1
In test [8] the test system is PPARg:RXRa 270nM:90nM, anti-RXR (NR concentration 270 nM, RXRa partner concentration 90 nM). The gist of the method: as §1
The test system of test [9] is PPARg:RXRa 30nM:10nM, anti-RXR (NR concentration 30 nM, RXRa partner concentration 10 nM). The gist of the method: as §1
In test [10] the test system is PPARg:RXRa 90nM:30nM, anti-RXR (NR concentration 90 nM, RXRa partner concentration 30 nM). The gist of the method:
as §1

Test [11] relates to PPARg:RXRa DBDmut IVT, anti-RXR (DBD mutation: RXRa K156A/R161A, NR concentration 270 nM, RXRa partner concentration 90 nM). Put shortly:
as §1

Test [12] deals with PPARg:RXRa IVT, anti-PPARg (NR concentration 270 nM, RXRa partner concentration 90 nM). The gist of the method:
as §1

For test [13], the system named is PPARg DBDmut:RXRa IVT, anti-PPARg (DBD mutation: PPARg1 K132A/R137A, NR concentration 270 nM, RXRa partner concentration 90 nM). Put shortly:
as §1

In test [14] the test system is PPARg DBDmut IVT, anti-PPARg (DBD mutation: PPARg1 K132A/R137A, NR concentration 270 nM). The gist of the method:
as §1

The test system of test [15] is PPARg homodimer (NR concentration 180 nM). The gist of the method: as §1
Test [16] has as its system PXR:RXRa (NR concentration 270 nM, RXRa partner concentration 90 nM). Put shortly:
as §1

Test [17] deals with PXR homodimer (NR concentration 270 nM). Put shortly: as §1
The test system of test [18] is RARa:RXR (NR concentration 270 nM, RXRa partner concentration 90 nM). The gist of the method: as §1
Test [19] deals with RARa homodimer (NR concentration 270 nM). Put shortly: as §1
In test [20] the test system is RARb:RXRa (NR concentration 270 nM, RXRa partner concentration 90 nM). The gist of the method: as §1

As for GCTGTTAGTTGAAAGGGCAACCGAATGATTCTCG, the PBM binding z-score in test [1] is 0.495; in [2], 0.93; in test [3] it was -0.0723; in test [4] it was 0.717; in test [5] it was 0.0485; in [6] it was 2.12. Moreover, the PBM binding z-score in test [7] is 1.42; in [8], 2.9; in [9], 0.9; in [10] it was 2.33; in [11], 0.247; in [12], 0.541. Besides, the PBM binding z-score in test [13] worked out at 0.463; in [14] it was 0.0066; in test [15], 1.39; in test [16], 0.665; in test [17], 0.0448; in [18], 1.48. In addition, the results for the PBM binding z-score in test [19] and in test [20] were 0.147 and 2.08, respectively.

Regarding GCAGACAGGTGAAACGCAGCTAACTCAGGGTGGC, the PBM binding z-score was -0.722 in test [1]; -0.436 in test [2]; -0.887 in [3]; -0.728 in test [4]; -1.13 in test [5]; 0.359 in [6]. Further, the PBM binding z-score was 0.371 in test [7]; -0.353 in [8]; -0.974 in test [9]; -0.585 in [10]; 0.771 in test [11]; 0.278 in [12]. Besides, the PBM binding z-score was -1.29 in test [13]; -0.6 in [14]; -1.08 in test [15]; -0.921 in test [16]; -0.971 in [17]; -0.616 in test [18]. In addition, the PBM binding z-score in [19] is -1.12; in test [20] it was 0.0872.

Consider CCGACTGGGGCTGAAAGGTTACCATACCATCCGG, for which the PBM binding z-score in test [1] was 0.294; in test [2], 0.581; in test [3], -0.00145; in [4], 0.846; in test [5], -1.11; in test [6] it was 1.76. In addition, the PBM binding z-score is 0.998 in [7]; 1.93 in test [8]; 0.223 in test [9]; 1.31 in [10]; -0.623 in test [11]; -0.162 in [12]. The PBM binding z-score in test [13] was -1.05; in test [14], -1.01; in test [15] it was 0.352; in test [16], 1.1; in test [17], -0.23; in test [18], 1.85. The PBM binding z-score was -0.057 in test [19] and 1.46 in test [20].

In the case of TCTTGTAGAGCAACAGGAGGTTAAGAAAGATCGA, the PBM binding z-score in [1] was 0.207; in [2] it was 0.661; in [3], -0.177; in test [4], 0.486; in test [5] it was -0.586; in test [6] it was 1.12. Also, the PBM binding z-score in test [7] was -0.0991; in test [8], 0.587; in test [9] it was 1.4; in test [10], 0.921; in [11], 1.98; in test [12] it was 1.27. Moreover, the PBM binding z-score in test [13] is 0.588; in [14], 0.0668; in test [15] it was -0.265; in test [16], 0.413; in [17], -0.46; in test [18] it was 0.506. Also, the values for the PBM binding z-score in test [19] and in test [20] were -0.541 and 0.184, respectively.

Turning to TCTCGTTGGTCAAAGGTCACACACTCGAAATGCG, the PBM binding z-score stood at 6.33 in [1]; 5.68 in [2]; 4.45 in [3]; 5.88 in [4]; 2.23 in test [5]; 6.57 in test [6]. Also, the PBM binding z-score worked out at 9.51 in test [7]; 8.55 in [8]; 7.87 in test [9]; 9.27 in test [10]; 2.72 in [11]; 5.29 in test [12]. Moreover, the PBM binding z-score in [13] came out at 0.705; in test [14] it was 2.09; in test [15], 5.26; in test [16], 5.86; in test [17], 2.2; in test [18] it was 7.31. The PBM binding z-score in test [19] came out at 3.39; in test [20] it was 5.27.

With TCCAGCAGGCCAGAGGGTCACTCAAGAGGTACGG, the PBM binding z-score in test [1] is 0.97; in [2] it was 1.16; in test [3], -0.45; in test [4] it was 1.18; in test [5] it was -1.14; in test [6], 2.23. Further, the PBM binding z-score in test [7] is 0.983; in test [8] it was 1.87; in test [9], 1.59; in [10] it was 1.79; in test [11], 0.933; in test [12], 0.217. Also, the PBM binding z-score was -0.437 in [13]; -1.27 in test [14]; 0.577 in test [15]; 1.45 in test [16]; -0.376 in test [17]; 2.3 in test [18]. Besides, the PBM binding z-score in test [19] was -0.207; in [20], 2.2.

(Values after the supplement of paper PMC6555819.)
